Test results reported in PubChem BioAssay.
The source made the active and inactive calls. Unless noted, no rule for the calls is given here.

How the values were obtained:
[1] = tested on: Wnt5a (protein binding on small-molecule microarray); experiment: Wnt5a binders on small-molecule microarray, primary screen, biophysical, 635/667 nm fluorescence (AID 1142); conditions: 635 nm fluorescence, higher = more signal;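 also: fluorescence read at 667 nm with signal to noise per printed feature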
[2] = cell viability in Huh7 cells, primary screen, cytotoxicity control for HCV replication inhibitor project, CellTiter-Glo luminescence, basal, 48 h (AID 1143); conditions: Huh7 HCV replicon, higher = more signal, called active from +8 up or from −8 down;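 also: Huh7 hepatoma cells carrying a hepatitis C replication reporter with no stimulus; test concentration not given here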
[3] = P. aeruginosa biofilm formation inhibitors, primary screen, PAO1 strain, BacTiter-Glo luminescence, LB-PBS (AID 1144); conditions: 12 h, higher = more signal
[4] = CREB reporter modulators without forskolin, primary screen, cell-based, PC12, CRE-LacZ reporter, unstimulated (AID 1145); conditions: no forskolin, luminescence, 4.5 h, higher = more signal, called active from +8 up or from −8 down
[5] = CREB reporter modulators under forskolin, primary screen, cell-based, PC12, CRE-LacZ reporter, forskolin-stimulated (AID 1146); conditions: luminescence, 4.5 h, higher = more signal, called active from +8 up or from −8 down;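 also: PC12 cells with 6xCRE LacZ reporter stimulated by forskolin 10 µM; beta-galactosidase reporter signal reflecting CREB driven transcription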
[6] = molecular target: Streptavidin (Streptomyces avidinii) (UniProt P22629); experiment: streptavidin binders on small-molecule microarray, primary screen, artefact control for SMM compound annotation, biophysical, 635/667 nm fluorescence (AID 1147); conditions: streptavidin binding, higher = more signal;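 also: signal reflects streptavidin binding to arrayed compounds as a control protein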
[7] = small-molecule binders of probe aInhba, primary screen, biochemical, small-molecule microarray, 635/667 nm fluorescence (AID 1148); conditions: higher = more signal;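 also: score merges 667nm spot fluorescence with signal-to-noise for antibody binding to printed compounds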
Torsin-1A (Homo sapiens) [8] = molecular target: Torsin-1A (Homo sapiens) (UniProt O14656); experiment: torsin A binders from cell lysate, primary screen, small-molecule microarray, wild-type, 635/667 nm (AID 1149); conditions: COS7 hTOR1A-WT lysate, 635 nm fluorescence, higher = more signal
Torsin-1A (Homo sapiens) [9] = molecular target: Torsin-1A (Homo sapiens) (UniProt O14656); experiment: small-molecule binders of mutant TOR1A in lysate, primary screen, cell lysate, small-molecule microarray, COS7 lysate, 635/667 nm fluorescence (AID 1150); conditions: COS7 hTOR1A mutant lysate, 635 nm fluorescence, higher = more signal;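 also: score pools 667 nm emission and signal to noise measuring lysate protein binding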
[10] = tested on: Sonic hedgehog protein (Shh); experiment: small-molecule binders of Shh protein, primary screen, biochemical, small-molecule microarray, 635/667 nm fluorescence (AID 1151); conditions: small-molecule microarray binding, 635 nm fluorescence; higher = more signal;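 also: Shh protein binding to compounds spotted on small-molecule microarray slides; score combines spot fluorescence intensity with signal-to-noise across triplicate slides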

Streptavidin (Streptomyces avidinii), sequence (P22629 whole entry, looked up): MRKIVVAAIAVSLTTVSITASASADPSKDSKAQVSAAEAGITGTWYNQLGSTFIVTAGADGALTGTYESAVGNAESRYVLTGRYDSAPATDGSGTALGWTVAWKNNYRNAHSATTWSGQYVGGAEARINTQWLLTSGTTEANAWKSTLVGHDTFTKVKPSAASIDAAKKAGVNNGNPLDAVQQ
Torsin-1A (Homo sapiens), sequence (O14656 whole entry, looked up): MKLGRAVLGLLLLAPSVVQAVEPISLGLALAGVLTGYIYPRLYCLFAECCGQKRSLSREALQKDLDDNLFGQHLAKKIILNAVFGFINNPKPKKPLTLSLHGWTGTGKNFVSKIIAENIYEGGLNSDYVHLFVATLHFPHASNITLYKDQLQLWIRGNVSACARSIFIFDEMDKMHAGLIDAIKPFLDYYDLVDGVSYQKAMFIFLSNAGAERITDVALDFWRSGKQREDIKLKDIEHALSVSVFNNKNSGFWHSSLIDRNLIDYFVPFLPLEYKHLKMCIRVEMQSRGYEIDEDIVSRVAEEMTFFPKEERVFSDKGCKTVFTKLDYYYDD

SMILES	composite z-score [1]	z-score [2]	z-score [3]	z-score [4]	z-score [5]	composite z-score [6]	composite z-score [7]	composite z-score (Torsin-1A (Homo sapiens) [8])	composite z-score (Torsin-1A (Homo sapiens) [9])	composite z-score [10]
C=C(COC)C(=O)CC[C@@H](OC(=O)c1cccnc1)c1ccc(CO)o1	0.345	-0.336 (inactive)	-0.0359 (inactive)	0.611 (inactive)	0.114 (inactive)	-0.022	-0.0675	0.247	-0.332	1.6
COc1ccc(C#Cc2ccc3c(c2)[C@]2(C(=O)N3)[C@H](C(=O)NC[C@H](O)c3ccccc3)[C@H]3C(=O)O[C@H](c4ccccc4)[C@H](c4ccccc4)N3[C@@H]2c2ccc(OCCO)cc2)cc1	0.628	-2.89 (inactive)	-0.563 (inactive)	0.478 (inactive)	-0.447 (inactive)	0.59	-0.0173	0.369	0.869	1.96
O=C1C2C=CC(C(O)c3ccc(B(O)O)cc3)N(Nc3ccccc3)C2C(=O)N1c1ccccc1 (stereo not given)	-0.0341	-2.7 (inactive)	-1.06 (inactive)	0.24 (inactive)	1.11 (inactive)	0.471	-0.0797	-0.138	-0.724	-0.661
O=C1C2C=CC(C(O)c3cccs3)N(Nc3ccccc3F)C2C(=O)N1c1ccccc1 (stereo not given)	0.13	-1.1 (inactive)	-1.51 (inactive)	-0.714 (inactive)	-0.198 (inactive)	0.295	-0.159	0.0473	0.605	-0.573
O=C(O)[C@@]1(Cc2ccccc2)N=C(c2ccc(OCCCO)cc2)O[C@H]1c1ccccc1	-0.243	-0.637 (inactive)	-0.622 (inactive)	-0.286 (inactive)	-0.215 (inactive)	-0.28	0.166	-0.184	1.4	0.422
C=CC[C@@]1(C(=O)NCC(O)CO)N=C(c2ccc(OCCCO)cc2)O[C@@H]1c1ccccc1N=[N+]=[N-] (stereo not given in full)	0.147	-4.04 (inactive)	-0.281 (inactive)	0.573 (inactive)	-0.815 (inactive)	1.02	0.246	1.4	1.48	-0.0776
COc1ccc([Si](C)(C)[C@H]2[C@H](CCn3cc(CCO)nn3)O[C@@]3(C(=O)N(Cc4ccc(N5CCOC5=O)cc4)c4ccccc43)[C@@H]2C)cc1	-0.0483	-4.12 (inactive)	9e-05 (inactive)	0.469 (inactive)	-2.21 (inactive)	-0.0903	-0.0044	0.676	0.806	1.59
O=C(CS)NCCCCCCNC(=O)[C@@H]1C[C@@H]2C(=O)N3CCC[C@H]3C(=O)N2[C@@H]1c1ccc(O)cc1	0.133	0.589 (inactive)	0.178 (inactive)	-0.39 (inactive)	-0.972 (inactive)	-0.974	-0.129	0.971	1.1	0.881
COC(=O)c1ccc(C(O)C2C=CC3C(=O)N(c4ccccc4)C(=O)C3N2Nc2ccc(C#N)cc2)o1 (stereo not given)	0.304	1.07 (inactive)	-1.05 (inactive)	1.4 (inactive)	-0.22 (inactive)	0.337	-0.0901	0.928	0.0721	-0.0224
O=C1OCCC=C[C@H]2OC34C=CCN(Cc5ccccc5)C(=O)[C@H]3N(CCCCCCO)C(=O)[C@@H]4C12 (stereo not given in full)	-0.751	0.404 (inactive)	-0.616 (inactive)	-0.761 (inactive)	-0.395 (inactive)	-0.887	-0.441	-1.92	-1.4	0.628
COC(=O)[C@@]1(Cc2ccc(OC)cc2)[C@H]2c3cc(C(=O)N4CCCC4)n(Cc4cc(F)cc5c4OCOC5)c3C[C@H]2CN1C(=O)c1ccccc1	0.605	-2.5 (inactive)	0.437 (inactive)	2.68 (inactive)	66.7 (active)	0.699	0.423	0.442	0.996	-0.673
COc1ccc(CCN2C(=O)[C@@]3(Cc4ccccc42)c2ccccc2C(=O)N(Cc2ccccc2Cl)[C@H]3c2ccc(CO)cc2)cc1	-0.0887	-1.7 (inactive)	-0.456 (inactive)	0.558 (inactive)	0.131 (inactive)	-0.343	-0.0403	-0.921	-0.77	-0.801
Cc1c(NC(=O)CC#N)c(=O)n(-c2ccccc2)n1C	0.0101	-2.39 (inactive)	-0.739 (inactive)	-0.671 (inactive)	-0.832 (inactive)	-0.347	-0.179	0.362	-0.0384	0.642
CC1CC/C=C\[C@H]2OC34C=CCN(Cc5ccccc5)C(=O)[C@H]3N(CCCCCO)C(=O)[C@@H]4C2C(=O)O1 (stereo not given in full)	0.008	0.398 (inactive)	1.96 (inactive)	1 (inactive)	0.424 (inactive)	-0.966	-0.242	-1.17	-1.4	-0.829
O=C1O[C@@H](c2ccccc2)[C@@H](c2ccccc2)N2[C@@H](c3ccc(OCCO)cc3)[C@]3(C(=O)Nc4ccccc43)[C@@H](C(=O)Nc3nc4ccccc4s3)[C@H]12	0.441	-3.3 (inactive)	-1.78 (inactive)	0.362 (inactive)	-0.278 (inactive)	1.17	0.289	1.05	1.11	1.75
Cc1ccc(S[C@]2(C(=O)O)CC(=O)N(C3Cc4ccccc4C3)[C@@H]2c2ccc(CO)cc2I)cc1	-0.227	-1.02 (inactive)	-0.138 (inactive)	-0.062 (inactive)	-0.097 (inactive)	0.103	-0.0791	-0.594	-0.584	-0.439
C=C(CCCC)C(=O)CC[C@H](OC(=O)c1cccnc1)c1cccc(OCCO)c1	0.54	-0.293 (inactive)	-0.0707 (inactive)	11 (active)	0.189 (inactive)	0.0158	-0.231	0.524	0.186	1.12
COc1ccc(C(O)C2C=CC3C(=O)N(c4ccccc4)C(=O)C3N2Nc2ccc([N+](=O)[O-])cc2)cc1OCc1ccccc1 (stereo not given)	1.43	-0.317 (inactive)	0.208 (inactive)	-0.387 (inactive)	-0.588 (inactive)	0.935	1.16	-0.153	0.159	-0.381
CCOc1cc(C(O)C2C=CC3C(=O)N(c4ccccc4)C(=O)C3N2Nc2ccc([N+](=O)[O-])cc2)ccc1O (stereo not given)	-0.0182	-1.04 (inactive)	-0.222 (inactive)	2.28 (inactive)	0.507 (inactive)	0.439	-0.101	-0.431	0.196	-0.231
C=C(CCCC)/C(=C/C[C@H](OC(C)=O)c1ccc(CO)o1)c1cnc2ccccc2c1	0.465	0.665 (inactive)	-1.22 (inactive)	0.0563 (inactive)	1.65 (inactive)	1.25	0.0278	0.749	1.08	1.89
NCCCCCNC(=O)[C@H]1C[C@H]2C(=O)NCC(=O)N2[C@H]1c1cccc(OCCO)c1	0.584	0.241 (inactive)	-0.147 (inactive)	-1.08 (inactive)	0.0161 (inactive)	0.579	-0.144	0.483	0.727	2.01
COc1ccc([Si](C)(C)[C@@H]2[C@@H](CC(=O)N3CCC[C@H]3CO)O[C@]3(C(=O)N(C)c4c(Br)cc(C)cc43)[C@H]2C)cc1	0.29	-2.39 (inactive)	0.74 (inactive)	6.67 (inactive)	0.157 (inactive)	0.367	-0.103	0.178	0.67	1.43
O=c1oc(-c2ccccc2)nc2cc(Br)ccc12	0.147	-0.746 (inactive)	0.786 (inactive)	0.416 (inactive)	0.827 (inactive)	0.0708	-0.176	0.641	0.508	0.44
C=CC[C@@H](OC(=O)Nc1ccc(OC)cc1)c1ccc(O)c2ccccc12	0.42	-4.89 (inactive)	-1.39 (inactive)	1.01 (inactive)	4.3 (inactive)	0.737	0.241	1.31	0.625	2.03
COC(=O)[C@@]1(Cc2ccc(OC)cc2)[C@H]2c3cc(C(=O)N4CCCC4)n(CCc4c[nH]c5cc(F)ccc45)c3C[C@H]2CN1C(=O)c1ccccc1	0.313	-1.26 (inactive)	-0.0146 (inactive)	0.773 (inactive)	0.199 (inactive)	2.19	0.636	0.188	1.25	0.133
CCCC[C@H]1OB(O)C[C@H]2C1=C(C)C[C@H]1C(=O)N(Cc3ccccc3)C(=O)[C@H]12	0.34	0.342 (inactive)	0.464 (inactive)	-0.23 (inactive)	-0.155 (inactive)	-0.0276	-0.122	0.358	0.528	1.01
CCC(CC)C(O)C1C=CC2C(=O)N(c3ccccc3)C(=O)C2N1Nc1ccc(C#N)cc1 (stereo not given)	0.658	0.625 (inactive)	-0.939 (inactive)	1.01 (inactive)	0.435 (inactive)	1.24	0.75	0.223	0.775	-0.41
C=C(COC)/C(=C/C[C@H](OC(=O)c1ccncc1)c1cccc(OCCO)c1)c1cc(C(=O)OC)ccc1OC	0.176	-0.865 (inactive)	0.358 (inactive)	8.63 (active)	-0.616 (inactive)	-0.258	-0.024	0.63	0.849	1.38
CN1C(=O)C2C=CC(C(O)c3ccccn3)N(Nc3ccccc3)C2C1=O (stereo not given)	-0.0522	0.901 (inactive)	-0.652 (inactive)	0.0467 (inactive)	0.4 (inactive)	0.324	-0.0069	0.884	-0.179	0.207
COCCOC(=O)N1C(=O)[C@@]2(c3cc(C#CCC(C(=O)OC)C(=O)OC)ccc31)[C@H](C(=O)N1CCN(c3ncccn3)CC1)[C@H]1C(=O)O[C@H](c3ccccc3)[C@H](c3ccccc3)N1[C@@H]2c1ccc(OCCO)cc1	0.148	-3.18 (inactive)	-1.66 (inactive)	-1.83 (inactive)	-1.08 (inactive)	0.392	-0.0221	0.2	0.542	1.3
